# Screening data as filed in PubChem.
# TROY NFkB inh: TROY signaling inhibition; inhibition, % at 10 µM; Q293 LMP1-TROYcd NF-kB luciferase reporter, 4 h; hit rate 0.98% among 360,000;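 active = compounds whose plate-normalised and pattern-corrected inhibition of the luciferase reporter signal at the single screening dose is 50% or more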
# TWEAK Fn14 block: blocks TWEAK-Fn14 interaction in a reporter cell assay | inhibition, % at 10 µM | hit rate 2% among 360,000 | TWEAK-stimulated Fn14 reporter cells, luciferase luminescence, 8 h; in the data active = inhibition above about 50%
# HSF1 inhib: HSF1 inhibition; NIH3T3-HGL HSE-luciferase, MG132-induced, luminescence 8 h; hits give low values; activity change, negative = inhibition, % at 7.5 µM (by protocol); hit rate 0.77% among 300,000; AID 2098;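 active = more than half of replicate wells show activity change below -50%, luminescence cut by over half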;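 note: luciferase reports HSF-1 transcriptional activity via heat shock element; 0% = median of DMSO wells and -100% = zero luminescence signal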
# HSF-1 act: increases HSF-1 driven luciferase reporter signal | NIH3T3-HGL HSF-1 luciferase reporter, MG132, 8 h; 100% = twice DMSO control signal | activation, % at 9 µM | hit rate 1.7% among 300,000;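 active = mean replicate activation of at least 50% with a set share of replicates each reaching 50%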;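 note: 0% = median of the neutral control wells and 100% = twice that signal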
# LGR2 antag: Drosophila LGR2 receptor signaling inhibition. HEK293 LGR2, CRE-luciferase, bursicon-stimulated, 4 h. inhibition, % at 9.99 µM. hit rate 0.35% among 380,000;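 active = drop in luminescence signal, shown as inhibition above about 50% in the replicate tests, limit read from the data, passing the limit was not always enough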;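 note: agonist challenge used bursicon conditioned medium at about half maximal strength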
# LMP1 NFkB inh: reduces LMP1-driven NF-kappaB luciferase signal | LMP1-induced NF-kappaB luciferase reporter cells, luminescence | inhibition, % at 12.5 µM | hit rate 0.69% among 350,000; in the data active = inhibition above about 41%;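 note: 0% = neutral control wells and 100% = reference inhibitor control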
# Starred values were filed as active, the others as inactive; ? = inconclusive; · = not tested or not shown. Rows were chosen to be rich in hits. Some 3.6% of all compounds tested hit in one or more screens of this group.
SMILES,TROY NFkB inh,TWEAK Fn14 block,HSF1 inhib,HSF-1 act,LGR2 antag,LMP1 NFkB inh
C[C@@H]1CN([C@H](C)CO)S(=O)(=O)c2ccc(-c3ccccc3)cc2O[C@@H]1CN(C)Cc1ccncc1,·,·,·,·,14,·
CCC(=NCc1ccco1)c1c(C(F)(F)F)[nH]n(-c2nc3ccccc3s2)c1=O,-29,87*,2,-1,·,15
CN(C)c1ccc(-c2nc3ccccn3c2/N=C/c2ccc(Br)cc2)cc1,22,65*,0,24,?,38
CCC(=O)N[C@@H]1CC[C@@H](CCn2cc(C3CC3)nn2)O[C@@H]1CO,·,·,·,·,2,·
Clc1ccc(-n2ncc3c(N4CCCC4)ncnc32)cc1,80*,100*,1,-12,73*,52*
COc1ccc2c3c(n(C)c2c1)[C@H](CO)N(CC1CC1)CC31CCN(C(=O)c2ccc3c(c2)OCO3)CC1,·,·,·,·,-5,·
O=C(Nc1nccs1)c1ccc(-c2cccc([N+](=O)[O-])c2)o1,-59,-33,17,46,-77,-33
NC(=O)C[N+]1(CC#CC(O)(c2ccccc2)c2ccccc2)CCCC1,7,8,-69*,-75,10,1
O=C(COC(=O)COc1ccccc1)Nc1ncc([N+](=O)[O-])s1,4,11,·,·,5,3
Cc1cccc(C(O)C(O)c2cccc(C)n2)n1 (configuration not stated),16,0,·,·,-7,-10
COc1cccc(-n2nc(-c3ccnn3-c3ccccc3)c(=O)n(C)c2=O)c1,9,5,3,12,-70,6
C[C@H](CO)N1C[C@H](C)[C@H](CN(C)C(=O)C2CCOCC2)Oc2cc(C#Cc3ccncc3)ccc2S1(=O)=O,·,·,·,·,0,·
Cc1ccccc1-c1ccc2c(c1)O[C@H](CN(C)CC1CC1)[C@H](C)CN([C@@H](C)CO)S2(=O)=O,·,·,·,·,1,·
Cc1ccc(Cn2c(=O)sc3ccccc3c2=O)cc1,-15,-6,5,6,·,3
O=c1c2ccccc2nc(SCc2nnc(-c3ccccc3Br)o2)n1Cc1ccco1,-2,6,64,97*,·,-2
COc1ccc(C(=O)/C=C/c2ccc(OC)c(Cn3nnc4ccccc43)c2)cc1,7,36,44,80*,23,7
Cc1noc(C)c1NC(=O)N(C)C[C@H]1Oc2c(NC(=O)NC3CCCCC3)cccc2C(=O)N([C@H](C)CO)C[C@H]1C,·,·,·,·,13,·
O=C(Nc1ccc(C(F)(F)F)cc1)N[C@H]1CC[C@@H](CCn2cc(C3(O)CCCC3)nn2)O[C@@H]1CO,·,·,·,·,-4,·
CC1(C)Cc2c(c(-c3ccco3)nc3sc4c(NCCO)ncnc4c23)CO1,7,-1,-5,-14,-38,3
Cc1cccc2cc3c(nc12)SC(=NCC1CCCO1)N(Cc1ccco1)C3 (configuration not stated),-1,9,166,190*,·,-29
CC1CCC/C=C/C(=O)c2c(O)cc(O)cc2CC(=O)O1 (configuration not stated),43,94*,26,34,69*,-19
O=C(O)CCSc1nnc(-c2ccc3c(c2)OCO3)o1,52*,82*,-52*,-60,·,24
O=C1C=C(O)c2c(O)cc(O)c(O)c2C1=O,6,70*,-2,-8,-12,9
Cc1ccccc1NC(=O)/C=C/c1ccc([N+](=O)[O-])s1,-34,95*,-6,-3,·,-17
Cc1oc2ccc(OCc3cccc(Cl)c3)cc2c1C(=O)O,-9,-18,10,37,-7,0
COc1ccc(OCC(O)CNC(C)c2ccccc2)cc1 (configuration not stated),-2,0,-3,-16,-18,-1
Cc1ccc(C2Nc3ccccc3NC3=C2C(=O)CC(C)(C)C3)c(O)c1 (configuration not stated),13,12,8,12,-20,-2
COc1ccc(NS(=O)(=O)c2ccc3ccccc3c2)c2ncccc12,5,9,311,393*,9,24
O=C(O)c1cccc(N/N=C/c2sc(N3CCOCC3)nc2-c2ccccc2)c1,-88,-77,-8,-13,-115,-35
CCCNC(=O)Cc1c(C)n(C(=O)c2ccc(Cl)cc2)c2ccc(OC)cc12,0,15,-2,5,5,2
